Screening data as filed in PubChem BioAssay.
Shown are actives, neighbours in structure and some others; about 4.6% of the full set was active somewhere.
tim23-1 inh – tim23-1 yeast growth inhibition; S. cerevisiae tim23-1 growth, BacTiter-Glo luminescence, 24 h; inhibition, % at 20 µM; 330,000 compounds, 1.3% hits; AID 463212;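 active = growth inhibition of the mutant yeast at or above 50%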;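 note: temperature-sensitive mutant grown at 25 °C; plate controls were DMSO-treated mutant yeast for no effect and medium wells lacking yeast for full effect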
SKKanGAS inh – SKKanGAS growth inhibition. inhibition, % at 7.5 µM. 300,000 compounds, 1.3% hits. S. pyogenes SKKanGAS, kanamycin growth, BacTiter-Glo, 6 h;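 active = mean replicate score, as percent of positive control median, at least 50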;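 note: strain carries kanamycin resistance gene driven by streptokinase promoter and grows in 40 µg/ml kanamycin; loss of luminescence reflects streptokinase promoter inhibition or plain growth inhibition; 0% = median of DMSO wells and 100% = positive control at its reference dose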
TIM10 inh – TIM10 yeast growth inhibition | S. cerevisiae TIM10 strain growth, BacTiter-Glo luminescence, 24 h | inhibition, % at 10 µM | 330,000 compounds, 1.4% hits;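 active = inhibition of 40% or more at the single tested concentration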;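 note: wild-type TIM10 isogenic control strain grown at permissive 25 °C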
NALP3 yeast inh – NALP3 inhibition in yeast. inhibition, % at 10 µM. 330,000 compounds, 0.39% hits. Yeast reconstituted NLRP3/ASC/caspase-1, beta-gal luminescence, 24 h;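 active = inhibition of 50% or more; inactive = inhibition below 50%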;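 note: plate controls were induced DMSO wells for no effect and uninduced yeast grown without galactose for full effect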
tim10-1 inh – growth inhibitors of tim10-1 mutant yeast | S. cerevisiae tim10-1 ts strain growth, BacTiter-Glo, 24 h | inhibition, % at 20 µM | 330,000 compounds, 2.2% hits;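 active = inhibition of at least 40%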;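 note: mutant grown at 25 °C; 0% = DMSO wells with yeast and 100% = wells holding no yeast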
TIM10 conf – TIM10 yeast growth inhibition, confirmed; shares compounds with TIM10 inh; S. cerevisiae tim10 strain growth, BacTiter-Glo luminescence, 24 h; inhibition, % at 10 µM; 4,600 compounds, 63% hits; AID 463215;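 active = inhibition of yeast growth at or above a set limit in either of two replicates at 10 µM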;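 note: this counterscreen used the strain with wild-type TIM10; 0% = yeast with DMSO and 100% = medium wells lacking yeast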
Numbers without * were called inactive; · = not tested or not shown.

SMILES | tim23-1 inh | SKKanGAS inh | TIM10 inh | NALP3 yeast inh | tim10-1 inh | TIM10 conf
CC(C)COP(=O)(OCC(C)C)C(Nc1ccccc1)c1ccccc1 (centres undefined) | 38.2 | 7.2 | 40.8* | -6.3 | 31.6 | 34.1*
Cc1ccc2nc(-c3ccc(N4C(=O)CC(N5CCC(C(N)=O)CC5)C4=O)cc3)sc2c1 (centres undefined) | 15.3 | -0.9 | 42.1* | -7.6 | 18.3 | 56.8*
Cn1c(N)c(C(=O)COC(=O)Cc2ccc(Cl)cc2Cl)c(=O)n(C)c1=O | 29.4 | · | 19.0 | 4.9 | 23.9 | ·
CCOc1ccc(S(=O)(=O)N2CCCCC2)cc1NC(=O)CC1OC(=O)c2ccccc21 (centres undefined) | -6.0 | -3.3 | -0.6 | 0.6 | -2.1 | ·
O=C(Nc1ccc2c(c1)CCCN2C(=O)c1cccs1)c1c(F)cccc1Cl | 19.6 | 3.6 | 10.7 | 10.0 | 21.4 | ·
Fc1ccc(C2=Nc3cccc4cccc(c34)N2)cc1 | 28.6 | -7.9 | 43.5* | 22.9 | 33.6 | 12.8
CCCCn1c(N)c(N(CC(C)C)C(=O)c2ccc([N+](=O)[O-])o2)c(=O)[nH]c1=O | 0.6 | · | 7.7 | -9.2 | 7.5 | ·
CCN1C(=O)/C(=C/c2nc3ccccc3c(=O)n2-c2ccccc2)c2ccccc21 | 42.3 | 10.8 | 42.9* | -4.8 | 24.7 | 25.9
Cc1ccccc1NS(=O)(=O)c1ccc(NC(=O)CSCc2ccc(Br)cc2)cc1 | 45.2 | 6.0 | 41.2* | 14.6 | 36.8 | 28.1
COc1cc(C=O)ccc1OCCSc1ccc(C)cc1 | 21.1 | 0.2 | -23.7 | 18.3 | 17.3 | ·
COCc1c(C(=O)Nc2cccc(S(=O)(=O)N3CCCCC3)c2)oc2ccccc12 | 30.6 | · | 17.5 | -22.0 | 21.2 | ·
O=C(c1cccc([N+](=O)[O-])c1)N1CCN(S(=O)(=O)/C=C/c2ccccc2)CC1 | 2.2 | · | 0.0 | 14.2 | -4.9 | ·
Cc1ccc(-c2csc(NC(=O)C3=NN(c4ccccc4)C(=O)CC3)n2)cc1 | 33.8 | 9.8 | 40.4* | 10.3 | 32.9 | 33.2*
CCCc1nc2oc3c(NCC(C)O)ncnc3c2c2c1CCCC2 (centres undefined) | 30.9 | -0.8 | 40.7* | 18.2 | 33.7 | 44.8*
COc1ccc(N(C(=O)c2ccco2)S(=O)(=O)c2ccc(F)cc2)cc1 | -1.0 | 0.7 | 42.5* | -10.0 | 37.9 | 17.0
Cc1ccsc1C(=O)N/N=C/c1ccc2c(c1)OCO2 | 34.3 | 20.0 | 21.2 | 10.1 | -7.7 | ·
Clc1ccc(-c2noc(CSc3nnc(-c4ccncc4)n3-c3ccccc3)n2)cc1 | 24.6 | -13.8 | 47.8* | 23.9 | 14.5 | 36.2*
CCCCc1ccc(NC(=S)Nc2cccnc2)cc1 | 22.7 | 0.7 | 15.4 | 10.6 | 35.9 | ·
CC(=O)Cc1nsc(NC(=O)c2ccccc2Cl)n1 | 37.6 | · | 50.8* | 10.6 | 23.1 | -9.8
Cc1ccc(S(=O)(=O)/N=C(/Nc2ccc([N+](=O)[O-])cc2[N+](=O)[O-])c2ccccc2)cc1 | 45.1 | · | 16.9 | -11.1 | 26.5 | ·
CCCCn1c(N)c(-c2nc3ccccc3s2)c2c([N+](=O)[O-])nn(CC)c(=O)c21 | 12.6 | 6.5 | -9.7 | -9.8 | 20.7 | ·
COc1ccc(NC(=O)c2cc3n(n2)C(C(F)(F)F)CC(c2ccc4c(c2)OCO4)N3)cc1OC (centres undefined) | 34.3 | · | 40.6* | 13.2 | 38.5 | 35.2*
Fc1ccccc1NC(=S)NN(Cc1ccccc1)c1ccccc1 | 41.7 | -1.1 | 43.6* | 6.0 | 32.7 | 37.5*
Cn1c(O)c(C2=c3ccccc3=NC2=O)sc1=Nc1ccc(Cl)cc1 | 11.4 | -2.2 | 48.6* | 9.0 | 26.9 | 18.4
COc1ccc(C(=O)N2CCOC2CNC(=O)C(=O)NCCc2ccc(OC)c(OC)c2)cc1 (centres undefined) | 4.7 | -2.8 | -12.0 | 16.0 | -11.9 | ·
SMILES | tim23-1 inh | SKKanGAS inh | TIM10 inh | NALP3 yeast inh | tim10-1 inh | TIM10 conf
N/C(=N\OC(=O)c1cccc2ccccc12)c1ccccn1 | 48.7 | -9.3 | 55.2* | 21.9 | 21.6 | 55.5*
CC(C)CC(=O)N1CCN(C(=O)c2ccc(F)cc2)CC1 | -7.2 | -0.2 | 10.2 | 11.6 | -9.6 | ·
Cn1c(CC(=O)Nc2ccc(Cl)c(Cl)c2)n[nH]c1=S | 1.0 | 0.1 | -4.9 | 11.8 | -2.5 | ·
CCC(C)(C)n1nnnc1C(c1cccnc1)N1CCCc2ccccc21 (centres undefined) | 34.7 | -2.5 | 40.2* | -0.9 | 38.5 | 36.9*
Cc1ccc(CC(=O)OCC(=O)NC2CCCC(C)C2C)cc1C (centres undefined) | 4.9 | -0.4 | 50.2* | 5.4 | 24.2 | 14.2
O=Cc1cc(N=Nc2cccc(C(=O)O)c2)ccc1O | 5.5 | -0.2 | 16.4 | 38.3 | 1.3 | ·
CC(C)(CNC(=O)c1cccs1)N1CCOCC1 | -15.1 | · | -0.4 | 9.1 | -8.7 | ·
Cc1ccc(CNC(=S)NC2CCC(C(C)(C)C)CC2)cc1 (centres undefined) | 42.6 | 65.6* | 41.7* | 31.1 | 35.9 | 18.1
CCOc1ccc(S(=O)(=O)n2c([N+](=O)[O-])cnc2C)c(C)c1C | 11.6 | -4.0 | 97.2* | 15.4 | -2.2 | 10.6
CCN(CC)S(=O)(=O)c1ccc(NC(=O)C2COc3ccccc3O2)cc1 (centres undefined) | 36.2 | 3.2 | 40.2* | -3.1 | 38.7 | 35.1*
CNc1nnc(-c2cc3cc(Cl)ccc3oc2=O)s1 | 23.1 | -0.5 | 46.2* | 11.8 | 17.7 | 32.7*
CC1CN(CCOc2ccccc2C(C)C)CC(C)O1 (centres undefined) | 11.7 | 4.6 | -6.3 | 25.8 | 9.5 | ·
Cc1ccc(-c2csc(NC(=O)c3cccc(S(=O)(=O)N4CCN(C)CC4)c3)n2)cc1 | 11.8 | 30.6 | 27.7 | 29.5 | 4.3 | ·
CCC(C(=O)OCC(=O)N(CC)c1c(N)n(Cc2ccccc2)c(=O)[nH]c1=O)c1ccccc1 (centres undefined) | -12.2 | · | 7.1 | 14.7 | 8.2 | ·
Cc1ccc(NC(=S)NCCSc2ccc(Cl)cc2)c(C)c1 | 24.5 | -1.8 | -7.6 | 32.0 | 30.7 | ·
CC(C)COc1cc(=O)[nH]c(SCC(C)C)n1 | 8.6 | -0.1 | 45.4* | -40.5 | 36.5 | 39.2*
COc1ccc(/C=C(/C(=O)Nc2ccccc2C(=O)N2CCCC2)c2ccccc2)cc1 | 30.0 | 6.6 | 43.0* | -5.8 | 33.8 | 27.9
O=C1CCC(=O)N1c1ccc(-c2nc3ccccc3s2)cc1 | 5.1 | 5.9 | -6.1 | 20.1 | 15.6 | ·
COc1ccc(C2C(C#N)=C3NC(=O)c4c(sc5c4CCCCC5)N3C3=C2C(=O)CC(C)(C)C3)cc1 (centres undefined) | -21.2 | 29.5 | 43.1* | -2.7 | 30.0 | -1.2
CCOc1ccc(NC(=O)CSc2nnnn2C2CC2)cc1S(=O)(=O)N1CCCC1 | 5.5 | · | 6.9 | -1.9 | 8.1 | ·
CC(C)[C@H](NC(=O)c1ccccc1F)C(=O)OCC(=O)NC1CC1 | -12.4 | · | -8.8 | -2.9 | -17.7 | ·
Fc1ccc(C(c2nnnn2C2CCCC2)N2CCc3ccccc32)cc1 (centres undefined) | 26.0 | 9.4 | 45.2* | -14.6 | 29.6 | 17.6
COc1ccccc1NC(=O)Nc1cc(F)ccc1F | 39.5 | 3.2 | 45.9* | 13.0 | 28.6 | 9.4
CC(C)Cn1[nH]c2c3c(ccc2c1=O)C(=O)c1ccccc1C3=O | 28.4 | 16.7 | 57.5* | 29.8 | 24.1 | 49.0*
